“And” between values parts separate entries of the source, which are not always exact repeats. Identical values can stand only once. The campaign covered roughly 350,000 compounds. About 840 (0.24%) were called active. Cut-off read from the data, not from the text of the source: active = inhibition above about 10%; inactive = the rest. The full list was thinned out, with actives kept by preference.
Biological target: Toxin B (Clostridioides difficile) (UniProt P18177)
Test: TcdB glycohydrolase inhibitors, primary screen, biochemical, single point, plate reader (AID 652162)
Settings: TcdB glycohydrolase enzymatic assay, at 9.99 µM, stronger effect = higher value

Sequence of Toxin B (Clostridioides difficile) (P18177 whole entry, looked up): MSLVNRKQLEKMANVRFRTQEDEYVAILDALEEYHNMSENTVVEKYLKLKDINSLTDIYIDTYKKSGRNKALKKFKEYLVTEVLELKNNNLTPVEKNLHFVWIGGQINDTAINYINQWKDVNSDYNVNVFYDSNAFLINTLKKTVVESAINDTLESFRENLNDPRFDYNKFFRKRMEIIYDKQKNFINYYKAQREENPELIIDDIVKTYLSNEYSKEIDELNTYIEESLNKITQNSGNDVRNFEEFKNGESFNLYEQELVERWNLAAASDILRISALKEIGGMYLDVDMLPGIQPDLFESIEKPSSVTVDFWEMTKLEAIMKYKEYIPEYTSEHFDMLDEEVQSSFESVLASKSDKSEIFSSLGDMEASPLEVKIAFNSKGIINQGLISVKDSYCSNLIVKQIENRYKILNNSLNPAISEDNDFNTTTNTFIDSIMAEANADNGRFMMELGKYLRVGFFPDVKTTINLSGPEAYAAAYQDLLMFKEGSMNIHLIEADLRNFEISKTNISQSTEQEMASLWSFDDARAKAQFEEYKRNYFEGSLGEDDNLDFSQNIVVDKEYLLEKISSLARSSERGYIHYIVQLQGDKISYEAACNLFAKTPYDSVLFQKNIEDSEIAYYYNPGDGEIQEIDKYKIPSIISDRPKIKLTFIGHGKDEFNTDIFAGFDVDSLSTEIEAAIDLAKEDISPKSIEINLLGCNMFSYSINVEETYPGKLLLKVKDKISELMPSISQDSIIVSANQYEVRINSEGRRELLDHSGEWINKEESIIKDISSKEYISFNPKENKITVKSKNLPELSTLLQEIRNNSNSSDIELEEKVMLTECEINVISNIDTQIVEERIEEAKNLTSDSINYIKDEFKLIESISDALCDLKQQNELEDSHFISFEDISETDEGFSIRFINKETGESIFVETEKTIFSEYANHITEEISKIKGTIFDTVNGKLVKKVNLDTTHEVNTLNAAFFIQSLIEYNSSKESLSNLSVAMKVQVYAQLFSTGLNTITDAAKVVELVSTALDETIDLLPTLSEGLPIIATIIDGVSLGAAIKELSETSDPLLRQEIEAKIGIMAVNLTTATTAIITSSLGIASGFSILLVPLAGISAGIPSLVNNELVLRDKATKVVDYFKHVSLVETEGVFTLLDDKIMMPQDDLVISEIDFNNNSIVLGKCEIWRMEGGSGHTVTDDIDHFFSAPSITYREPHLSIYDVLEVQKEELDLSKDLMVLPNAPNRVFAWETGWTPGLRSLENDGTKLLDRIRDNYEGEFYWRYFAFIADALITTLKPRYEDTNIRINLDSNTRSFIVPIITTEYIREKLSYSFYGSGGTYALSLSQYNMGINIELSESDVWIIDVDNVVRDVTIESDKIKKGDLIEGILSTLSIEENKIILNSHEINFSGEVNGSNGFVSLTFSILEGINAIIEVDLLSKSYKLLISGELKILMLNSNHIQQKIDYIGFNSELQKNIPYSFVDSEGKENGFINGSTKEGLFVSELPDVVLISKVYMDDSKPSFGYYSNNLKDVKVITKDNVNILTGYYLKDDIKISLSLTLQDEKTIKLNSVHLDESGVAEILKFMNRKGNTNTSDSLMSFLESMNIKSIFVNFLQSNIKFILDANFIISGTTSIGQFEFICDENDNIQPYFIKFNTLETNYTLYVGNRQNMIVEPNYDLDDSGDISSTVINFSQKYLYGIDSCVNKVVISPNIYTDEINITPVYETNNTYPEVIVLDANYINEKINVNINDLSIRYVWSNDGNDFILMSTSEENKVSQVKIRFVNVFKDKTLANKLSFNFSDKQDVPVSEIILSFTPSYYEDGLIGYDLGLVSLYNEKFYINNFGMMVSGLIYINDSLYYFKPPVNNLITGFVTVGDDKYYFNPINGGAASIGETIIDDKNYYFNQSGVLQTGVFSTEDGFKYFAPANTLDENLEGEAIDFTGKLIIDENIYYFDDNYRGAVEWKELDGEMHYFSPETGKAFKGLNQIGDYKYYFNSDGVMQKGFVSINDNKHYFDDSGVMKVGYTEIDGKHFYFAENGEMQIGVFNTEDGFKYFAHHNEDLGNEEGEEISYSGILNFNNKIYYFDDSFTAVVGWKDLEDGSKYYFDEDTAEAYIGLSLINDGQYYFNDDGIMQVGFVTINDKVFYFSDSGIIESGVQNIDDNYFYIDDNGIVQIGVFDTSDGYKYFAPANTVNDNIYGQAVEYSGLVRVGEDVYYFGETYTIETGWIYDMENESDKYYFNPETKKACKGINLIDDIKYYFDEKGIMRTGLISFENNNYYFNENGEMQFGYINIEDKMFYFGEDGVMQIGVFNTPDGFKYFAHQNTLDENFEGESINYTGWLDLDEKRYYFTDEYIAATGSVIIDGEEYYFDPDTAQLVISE

| Compound | inhibition |
| --- | --- |
| COCC(=O)Nc1ccc2c(c1)C(=O)N(C)C[C@H](OC)[C@@H](C)CN(C(=O)c1cnccn1)[C@H](C)CO2 | 0.644% (inactive) |
| CCC(=O)N(C)C[C@H]1Oc2cc(C#CC3CC3)ccc2S(=O)(=O)N([C@H](C)CO)C[C@H]1C | -0.263% (inactive) |
| COc1ccc(S(=O)(=O)N2CCCCC2)cc1C(=O)NC1CCS(=O)(=O)C1 (stereo not given) | 0.566% (inactive) |
| CO[C@H]1CN(C)C(=O)c2cc(NC(=O)c3cc(C)on3)ccc2OC[C@@H](C)N(C(C)=O)C[C@H]1C | -0.186% (inactive) |
| O=C(C[C@@H]1CC[C@H](NC(=O)Cc2ccccn2)[C@H](CO)O1)NCCc1ccncc1 | -1.24% (inactive) |
| CCS(=O)(=O)N1CCC2(CC1)CN(S(=O)(=O)c1ccc(C)cc1)[C@H](CO)c1[nH]c3cc(OC)ccc3c12 | -1.12% (inactive) |
| CC(=O)N1CCCCN2[C@H](C1)[C@@H](c1ccc(-c3ccc(F)cc3)cc1)[C@@H]2CO | -0.351% (inactive) |
| COC(=O)CN1C(C)=Nc2ccc(Br)cc2C1c1ccccc1 (stereo not given) | 55.6% (active) |
| C[C@@H]1CN([C@H](C)CO)C(=O)c2cccc(NS(=O)(=O)c3ccc(F)cc3)c2O[C@@H]1CN(C)C(=O)Nc1ccc(C(F)(F)F)cc1 | 0.036% (inactive) |
| CCS(=O)(=O)N1CCC2(CC1)CN(Cc1ccc3c(c1)OCO3)[C@H](CO)c1[nH]c3cc(OC)ccc3c12 | 0.545% (inactive) |
| C[C@@H]1CN([C@H](C)CO)C(=O)c2cc(C3=CCCC3)cnc2O[C@H]1CN(C)C | 0.146% (inactive) |
| C[C@@H]1CN([C@@H](C)CO)C(=O)c2cc(NC(=O)Nc3ccc(C(F)(F)F)cc3)ccc2O[C@@H](C)CCCCO[C@@H]1CN(C)C(=O)Nc1cccc2ccccc12 | -0.569% (inactive) |
| C[C@@H]1CN([C@@H](C)CO)C(=O)c2cc(-c3ccc(F)cc3)cnc2O[C@@H]1CN(C)Cc1ccc(C(=O)O)cc1 | -1.74% (inactive) |
| CCOC(=O)C1CCN(Cc2c(C(=O)N3CCOCC3)nc3c(C)cccn23)CC1 | 1.15% (inactive) |
| Cn1cnc(CCNC(=O)C[C@H]2CC[C@@H]3[C@H](COC[C@H](O)CN3C(=O)C3CC3)O2)c1 | -0.073% (inactive) |
| COc1cccc(-n2c(=S)sc3c(=O)n(-c4ccccc4OC)c(SCC4OCCO4)nc32)c1 | 1.51% (inactive) |
| COc1ccccc1N1CC(O)=C(c2nc3ccccc3s2)C1=N | 14.9% (active) |
| S=C(NCc1ccco1)Nc1ccc2c(c1)OCCO2 | -0.084% (inactive) |
| Cc1ccc(-c2cnc3c(c2)C(=O)N([C@H](C)CO)C[C@@H](C)[C@H](CN(C)Cc2ccccc2C(=O)O)O3)cc1 | 0.061% (inactive) |
| C[C@H]1CN([C@@H](C)CO)S(=O)(=O)c2ccc(-c3ccccc3F)cc2O[C@H]1CN(C)C(=O)C1CC1 | -0.346% (inactive) |
| CC(Oc1ccc(Br)cc1)C(=O)NC1CCCCCC1 (stereo not given) | 2.69% (inactive) |
| COC(=O)[C@@H]1[C@@H](CO)[C@@H]2Cn3c(ccc(-c4ccc(OC)cc4)c3=O)[C@@H]2N1C | -0.952% (inactive) |
| CCNC(=O)C[C@H]1CC[C@@H]2[C@H](COC[C@H](O)CN2C(=O)Nc2c(C)noc2C)O1 | -1.03% (inactive) |
| CO[C@@H]1CC[C@H]2CCN(C)C(=O)[C@@H](C)CN(C)C(=O)c3cccc(C#N)c3OC[C@@H]1O2 | 0.637% (inactive) |

| Compound | inhibition |
| --- | --- |
| C[n+]1ccc(/C=C/c2c[nH]c3ccccc23)cc1 | 1.44% (inactive) |
| Cc1cccn2c(CNCC(C)Oc3cccnc3)c(C(=O)N3CCOCC3)nc12 (stereo not given) | -0.924% (inactive) |
| CN1C(=O)c2cc(NC(=O)c3cccc(F)c3)ccc2OC[C@@H]2O[C@@H](CC(=O)NCC3CCCCC3)CC[C@H]21 | 27.1% (active) and 19.3% (active) |
| CN1C(=O)c2cc(NC(=O)Nc3ccccc3F)ccc2OC[C@H]2O[C@H](CC(=O)NCc3ccc(-c4ccccc4)cc3)CC[C@H]21 | -0.392% (inactive) |
| COc1ccccc1S(=O)(=O)N1CC[C@@H]2[C@H]1c1cc(-c3ccccc3)ccc1N[C@@H]2CO | -0.443% (inactive) |
| CN1CCN(/N=C/c2c[nH]c3ccccc23)CC1 | 12.7% (active) |
| Cc1noc(C)c1S(=O)(=O)Nc1ccc2c(c1)CC(=O)N([C@@H](C)CO)C[C@@H](C)[C@H](CN(C)S(=O)(=O)c1cccs1)O2 | 1.18% (inactive) |
| C[C@H](CO)N1C[C@H](C)[C@H](CN(C)S(=O)(=O)c2ccccc2C#N)OCc2cn(nn2)CCCC1=O | -0.086% (inactive) |
| CO[C@@H]1CC[C@@H]2CCOc3c(C#N)cccc3C(=O)N(C)C[C@@H](C)C(=O)N(C)C[C@@H]1O2 | -0.159% (inactive) |
| COc1ccccc1-c1cnc2c(c1)C(=O)N([C@H](C)CO)C[C@H](C)[C@H](CN(C)C(=O)CN(C)C)O2 | 0.748% (inactive) |
| CCOC(=O)C1=CC[C@@H](c2ccncc2)N(S(=O)(=O)c2ccc(C)cc2)C1 | 3.35% (inactive) |
| C[C@@H]1CN([C@H](C)CO)C(=O)c2cc(C#CC3(O)CCCC3)cnc2O[C@H]1CN(C)Cc1ccncc1 | 0.916% (inactive) |
| O=c1[nH]c(CN2CCOCC2)nc2cc(Cl)ccc12 | 11.3% (active) |
| COCC(=O)Nc1ccc2c(c1)OC[C@H](C)N(C(=O)c1ccccc1F)C[C@H](C)[C@H](OC)CN(C)C2=O | 0.041% (inactive) |
| O=C(N[C@H]1C=C[C@@H](CC(=O)N2CCc3ccccc3C2)O[C@@H]1CO)C1CCOCC1 | 1.24% (inactive) |
| C=CCn1c(SCc2ccccc2)nc2c1c(=O)[nH]c(=O)n2C | 1.32% (inactive) |
| Cc1nonc1C(=O)N/N=C/c1ccc(O)cc1 | 5.9% (inactive) |
| CCS(=O)(=O)Nc1ccc2c(c1)C(=O)N(C)C[C@@H](OC)[C@@H](C)CN(C(=O)COC)[C@H](C)CO2 | -1.04% (inactive) |
| C=CCC1=C/C(=C\c2c(N)n3nc(CC(=O)N4CCOCC4)sc3nc2=O)C=C(OC)C1=O | -3.86% (inactive) |
| COc1ccccc1NC(=O)N1CC(=O)N2[C@H](C1)[C@H](c1ccc(C#Cc3ccccc3)cc1)[C@@H]2CO | 0.309% (inactive) |
| O=C(CN1CCSCC1)N/N=C/c1ccc(Cl)cc1 | 1.98% (inactive) |
| CNC(=O)C[C@H]1CC[C@H]2[C@H](COc3ccc(NC(=O)c4cccc(F)c4)cc3C(=O)N2C)O1 | -0.293% (inactive) and -0.193% (inactive) |
| O=c1[nH]c(CN2CCOCC2)nc2scc(-c3ccccc3)c12 | 2.63% (inactive) |
| O=C(CSC1c2ccccc2-c2ccccc21)N/N=C/c1ccccc1 | 2.65% (inactive) |

| Compound | inhibition |
| --- | --- |
| COc1ccc2c3c(n(C)c2c1)[C@H](CO)N(C(=O)C1CCCC1)CC31CCN(C(=O)c2ccncc2)CC1 | 0.361% (inactive) |
| C[C@@H]1CN([C@H](C)CO)C(=O)c2cc(NS(=O)(=O)c3ccc(Cl)cc3)ccc2O[C@@H](C)CCCCO[C@H]1CN(C)Cc1ccccc1 | -0.656% (inactive) |
| CCOC(=O)c1ccc(NC(=S)N2CCCC2)cc1 | 1.01% (inactive) |
| O=C(Cc1ccccn1)N[C@H]1CC[C@H](CCn2cc(-c3ccc(F)cc3)nn2)O[C@H]1CO | -7.26% (inactive) |
| CC(OC(=O)c1cccnc1Cl)C(=O)NC1CCCCC1 (stereo not given) | 15.9% (active) |
| Nc1nnn(CC(=O)N/N=C/c2ccc(O)cc2)n1 | 13.2% (active) |
| Cc1ccccc1-n1c(SCC(=O)Nc2cccc3ccccc23)nc(O)cc1=O | 1.39% (inactive) |
| CO[C@@H]1CN(C)C(=O)c2cc(NC(C)=O)ccc2OC[C@H](C)N(Cc2ccccc2F)C[C@@H]1C | -0.886% (inactive) |
| COC(=O)Cc1ccc(NC(=S)NCc2ccco2)cc1 | 16% (active) |
| COc1ccc(CN(C)C[C@H]2OCCCC[C@H](C)Oc3ccc(NC(=O)NC4CCCCC4)cc3C(=O)N([C@@H](C)CO)C[C@@H]2C)cc1 | 0.374% (inactive) |
| O=C(N/C(=C\c1ccc(O)cc1)C(=O)N1CCCCC1)c1ccccc1 | 14.3% (active) |
| CCCC#Cc1ccc([C@H]2[C@@H](CO)N3C(=O)CN(C(=O)c4ccncc4)C[C@H]23)cc1 | 0.225% (inactive) |
| Cc1ccc(-c2ccc(C3[C@H]4CNC[C@@H]3N4S(=O)(=O)c3ccccc3C)cc2)cc1 (stereo not given in full) | -0.326% (inactive) and -0.213% (inactive) |
| CN(c1ccc(O)cc1)c1nc(-c2cccnc2)cs1 | 14.9% (active) |
| COCC#Cc1cnc2c(c1)C(=O)N([C@@H](C)CO)C[C@@H](C)[C@@H](CN(C)S(=O)(=O)c1cccc(OC)c1)O2 | 0.452% (inactive) |
| CCCC(=O)Nc1ccc2c(c1)C(=O)N(C)C[C@H](OC)[C@H](C)CN(CCc1ccccc1)[C@H](C)CO2 | 0.195% (inactive) |
| COc1ccc(NC(=O)N(C)C[C@@H]2Oc3c(NC(=O)c4ccc(-c5nccs5)cc4)cccc3C(=O)N([C@H](C)CO)C[C@@H]2C)cc1 | 0.889% (inactive) |
| O=C(N/C(=C\c1ccc(F)cc1)C(=O)N1CCCCCC1)c1ccccc1 | 1.06% (inactive) |
| COc1ccc(NC(=O)N[C@H]2CC[C@@H](CCNC(=O)c3cc(Cl)cc(Cl)c3)O[C@H]2CO)cc1 | -0.154% (inactive) |
| CNC[C@H]1Oc2cc(C#CC(C)(C)O)ccc2S(=O)(=O)N([C@@H](C)CO)C[C@@H]1C | -0.494% (inactive) |
| O=C(NNC(=O)c1csc(-c2cccnc2)n1)Nc1ccc(Cl)cc1 | 0.087% (inactive) |
| O=C(Nc1cccc(Cl)c1)N[C@@H]1CC[C@@H](CCNC(=O)C2CCOCC2)O[C@@H]1CO | -0.908% (inactive) |
